Here are results for 15 compounds from PubChem BioAssay (NCATS).

Each structure is given as a SMILES string. Inconclusive results are not listed. Activity calls are given as the source filed them. Calls come from the whole dose curve; as a rule, active = well fitted curve in the direction sought with a large enough effect; inconclusive = small, poorly fitted or top-dose-only effect, or another doubt; inactive = no such curve, though single readings can be large; an effect the other way counts as inactive or inconclusive.

Assay [1] in a line: qHTS of pediatric cancer cell lines to identify multiple opportunities for drug repurposing: Confirmatory screen for DAOY cells (AID 1347114). Note: nearly all actives have a fitted effect of over 65% in size. In short, it runs like this:
(§1)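 Viability measured as metabolically active cells via CellTiter-Glo luminescence following 48 hours of compound exposure, 11-point dilutions in confirmatory testing. 500-1,000 cells/well plated 5 hours before dosing; controls were DMSO and 2.3 µM bortezomib.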
On the technique in general: Quantitative high-throughput screening tests each substance at several concentrations.

The nature of assay [2]: qHTS of pediatric cancer cell lines to identify multiple opportunities for drug repurposing: Confirmatory screen for SJ-GBM2 cells (AID 1347116). Note: nearly all actives have a fitted effect of over 60% in size. In short, it runs like this: as §1
Assay [3] is described as follows: qHTS of pediatric cancer cell lines to identify multiple opportunities for drug repurposing: Confirmatory screen for BT-37 cells (AID 1347117). Note: nearly all actives have a fitted effect of over 55% in size. In short, it runs like this: (§2)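 Cells (500-1,000/well) rested 5 h, then received compounds for 48 h; metabolically active cells were measured by CellTiter-Glo luminescence. Final concentrations spanned up to 46 µM (MIPE, 11-point) or 0.59 nM-46 µM (NPC, 8-point) in primary screens, 11-point in follow-ups.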

Assay [4] is described as follows: qHTS of pediatric cancer cell lines to identify multiple opportunities for drug repurposing: Confirmatory screen for TC32 cells (AID 1347118).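 Note: cells exposed to compound for 48 h before the read; nearly all actives have a fitted effect of over 65% in size.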 In a few lines:
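TC32 cells, 500-1,000/well in growth medium, compound-treated 48 h at 37 °C; viability from CellTiter-Glo luminescence. Primary screen: MIPE 11-point (0.78 nM–46 µM final), NPC 8-point (0.59 nM–46 µM final); confirmatory at 11-point dilutions.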

A short description of assay [5]: qHTS of pediatric cancer cell lines to identify multiple opportunities for drug repurposing: Confirmatory screen for control Hh wild type fibroblast cells (AID 1347121). Note: nearly all actives have a fitted effect of over 70% in size. In a few lines: as §2
Assay [6] is described as follows: qHTS of pediatric cancer cell lines to identify multiple opportunities for drug repurposing: Confirmatory screen for Rh41 cells (AID 1347123).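 Note: 48 h compound exposure; nearly all actives have a fitted effect of over 60% in size.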 In a few lines:
as §2

The nature of assay [7]: qHTS of pediatric cancer cell lines to identify multiple opportunities for drug repurposing: Confirmatory screen for RD cells (AID 1347124).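 Note: cells exposed to compound for 48 h before viability readout; nearly all actives have a fitted effect of over 65% in size.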 In a few lines: as §2
Assay [8] is described as follows: qHTS of pediatric cancer cell lines to identify multiple opportunities for drug repurposing: Confirmatory screen for Rh18 cells (AID 1347125). Note: nearly all actives have a fitted effect of over 55% in size. In a few lines: as §2
Assay [9] in a line: qHTS of pediatric cancer cell lines to identify multiple opportunities for drug repurposing: Confirmatory screen for Rh30 cells (AID 1347126). Note: nearly all actives have a fitted effect of over 55% in size. In a few lines:
as §2

Assay [10] is described as follows: qHTS of pediatric cancer cell lines to identify multiple opportunities for drug repurposing: Confirmatory screen for Saos-2 cells (AID 1347127). Note: nearly all actives have a fitted effect of over 60% in size. In short, it runs like this: as §2
Assay [11] is described as follows: qHTS of pediatric cancer cell lines to identify multiple opportunities for drug repurposing: Confirmatory screen for SK-N-SH cells (AID 1347129).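 Note: cells exposed to compound for 48 h before viability read; nearly all actives have a fitted effect of over 60% in size.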 In a few lines:
as §2

The subject of assay [12] is Zika virus NS2B-NS3 protease. Description: Primary screen GU AMC qHTS for Zika virus inhibitors (AID 1347154). Note: nearly all actives have a fitted effect of over 70% in size. In short, it runs like this: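 Fluorogenic AMC-substrate cleavage by noncovalent NS2B-NS3 protease complex (25 nM, pH 8.0 Tris buffer with Tween 20) followed for 15 minutes at room temperature (~20% conversion). Percent inhibition from ex340/em450 signal change, fitted by 4-parameter Hill equation.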

Assay [13] is described as follows: qHTS of pediatric cancer cell lines to identify multiple opportunities for drug repurposing: Confirmatory screen for LAN-5 cells (AID 1347113). Note: nearly all actives have a fitted effect of over 65% in size. In short, it runs like this: as §2
Assay [14] can be described thus: qHTS of pediatric cancer cell lines to identify multiple opportunities for drug repurposing: Confirmatory screen for MG 63 (6-TG R) cells (AID 1347119). Note: nearly all actives have a fitted effect of over 55% in size. In short, it runs like this:
as §2

Assay [15] concerns the target N-terminal Xaa-Pro-Lys N-methyltransferase 1 (Homo sapiens) (UniProt Q9BV86). Kind of assay: qHTS Assay for Inhibitors of N-terminal methyltransferase 1 (NTMT1): LOPAC validation of the NTMT1 SAHH-coupled ThioGlo3 Assay (AID 1347143).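 Note: SAH from peptide methylation measured as thiol fluorescence via SAHH coupling and ThioGlo3; nearly all actives have a fitted effect of over 70% in size.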 In a few lines: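 NTMT1 125nM + cpds (various conc.), 1 min RT; add SAM 100uM/SAHH 10uM/ThioGlo3 15uM (addition mix). SAHH-coupled thiol detection, Ex340/Em450, t0 and 30 min RT; signal normalized to background. LOPAC 1280-cpd pilot.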
Potency is the fitted concentration of half-maximal effect.

N-terminal Xaa-Pro-Lys N-methyltransferase 1 (Homo sapiens), sequence (Q9BV86 whole entry, looked up): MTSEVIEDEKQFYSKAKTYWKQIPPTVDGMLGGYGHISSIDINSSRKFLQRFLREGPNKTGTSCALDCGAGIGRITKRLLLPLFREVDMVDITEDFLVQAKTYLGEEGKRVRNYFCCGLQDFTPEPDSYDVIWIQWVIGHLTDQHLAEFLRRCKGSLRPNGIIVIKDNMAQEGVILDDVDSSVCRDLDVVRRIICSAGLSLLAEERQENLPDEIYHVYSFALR

In the case of `CCc1cc2cc(OC)c(OC)cc2c(Cc2ccccc2)n1`, the Potency result in [1], in assay [2], in assay [3], in [4], in assay [5] and in [7] was “inactive” throughout. The Potency result in assay [8], in [9], in assay [10], in assay [11] and in assay [12] was “inactive” in each case. Also, in assay [6], the Potency was 18.5 µM (active).

With `CCC1(c2cnc[nH]2)Cc2ccccc2C1`, the Potency entry in [13], in assay [2], in assay [5], in assay [11] and in assay [12] was “inactive” each time. Moreover, the Potency in [3] is 10.4 µM (active); in assay [4], 4.14 µM (active); in assay [14], 14.7 µM (active); in [6], 16.5 µM (active); in assay [8] it was 16.5 µM (active); in [9], 10.4 µM (active). Further, the Potency in assay [10] was 9.27 µM (active).

Take `CC(=O)OCC(=O)[C@@]1(O)CCC2C3CCC4=CC(=O)CC[C@]4(C)C3[C@@H](O)C[C@@]21C` (some centres undefined): the Potency entry in [13], in [1], in assay [14], in assay [5], in assay [8] and in assay [11] was “inactive” in each case. In assay [12], the Potency result was “inactive”. Further, the Potency in assay [4] is 26.1 µM (active); in [6], 11.7 µM (active).

Regarding `CC(=O)O[C@@H]1C(=O)O[C@@H]2[C@H]1OC(=O)[C@@H]2OC(C)=O`, the Potency result in assay [13], in assay [3], in assay [14], in assay [5], in [8] and in assay [10] was “inactive” each time. The Potency result in assay [11] and in assay [12] was “inactive” in each case. Also, the Potency was 1.17 µM (active) in assay [7] and 5.85 µM (active) in assay [9].

Consider `CC(=O)OCC(=O)[C@@]1(O)[C@H](OC(C)=O)C[C@H]2[C@@H]3CCC4=CC(=O)C=C[C@]4(C)[C@@]3(F)[C@@H](O)C[C@@]21C`, for which the Potency result in [13], in assay [1], in assay [3], in [14], in assay [5] and in assay [6] was “inactive” throughout. For the same compound, the Potency result in assay [7], in assay [8], in [10], in assay [11] and in assay [12] was “inactive” in each case.

As to `O=[N+]([O-])c1ccc(O)c2ncccc12`, the Potency in assay [13] was 9.27 µM (active); in assay [3], 7.37 µM (active); in [4], 5.85 µM (active); in assay [8] it was 10.4 µM (active); in [11], 9.35 µM (active). The Potency result in [12] was “inactive”.

Consider `Brc1ccc([C@H]2CN3CCSC3=N2)cc1`, for which the Potency in [15] is 79.4 µM (active).

For the compound `CCN(CC)CC(=O)OCC(=O)[C@@]1(O)CC[C@H]2[C@@H]3CCC4=CC(=O)CC[C@]4(C)[C@H]3[C@@H](O)C[C@@]21C`, the Potency entry in assay [1], in assay [3], in assay [5], in [6], in assay [8] and in assay [10] was “inactive” throughout. In addition, the Potency result in [11] and in [12] was “inactive” each time. The Potency in [4] was 11.7 µM (active).

In the case of `CC[C@@]1(O)C(=O)OCc2c1cc1n(c2=O)Cc2c-1nc1ccccc1c2/C=N/OC(C)(C)C`, the Potency in assay [13] was 0.0147 µM (active); in assay [2], 0.0928 µM (active); in [3], 0.0093 µM (active); in assay [4], 0.0052 µM (active); in [14], 0.0185 µM (active); in [6], 0.522 µM (active). In addition, the Potency in assay [8] was 0.465 µM (active); in assay [9], 0.522 µM (active); in assay [10], 0.0165 µM (active); in [11] it was 1.87 µM (active); in [12], 14.4 µM (active).

Consider `C[C@]12CCC(=O)C=C1CC[C@@H]1[C@@H]2[C@@H](O)C[C@@]2(C)[C@H]1CC[C@]2(O)C(=O)COC(=O)CCC(=O)O`, for which the Potency result in [13], in assay [1], in assay [2], in assay [3], in assay [14] and in [5] was “inactive” in each case. Besides, the Potency entry in [6], in assay [7], in assay [8], in [9], in [10] and in assay [11] was “inactive” each time. Also, in assay [12], the Potency entry was “inactive”.

In the case of `CO[C@@H]1[C@@H](OC)[C@H](C)[C@@](O)(CC(=O)O)O[C@H]1[C@H](C)[C@H]1O[C@@]2(CC[C@@](C)([C@H]3CC[C@@](C)([C@@H]4O[C@@H]([C@H]5O[C@](C)(O)[C@H](C)C[C@@H]5C)C[C@@H]4OC4C[C@H](OC)[C@@H](OC)[C@H](C)O4)O3)O2)C[C@H](O)[C@H]1C` (some centres undefined), the Potency is 0.522 µM (active) in [13]; 1.85 µM (active) in [1]; 7.37 µM (active) in assay [2]; 0.522 µM (active) in assay [3]; 2.08 µM (active) in [4]; 0.522 µM (active) in assay [14]. The Potency in assay [5] was 8.27 µM (active); in assay [6], 0.465 µM (active); in assay [8] it was 6.57 µM (active); in [9], 7.37 µM (active); in assay [10] it was 1.17 µM (active); in assay [11], 1.48 µM (active). Also, in assay [12], the Potency entry is “inactive”.

Take `CC(=O)[C@@]1(O)CC[C@H]2[C@@H]3C[C@H](C)C4=CC(=O)CC[C@]4(C)[C@H]3CC[C@@]21C`: the Potency entry in assay [13], in [3], in assay [5], in assay [8], in assay [10] and in assay [11] was “inactive” throughout. For the same compound, in assay [12], the Potency result is “inactive”. The Potency in assay [2] was 1.17 µM (active); in assay [4] it was 10.4 µM (active); in assay [7], 0.827 µM (active); in assay [9], 0.414 µM (active).

Consider `CCCCC(CC)CNC(=O)CC(C)OC(=O)CCC(=O)O` (centres undefined), for which the Potency result in assay [1], in [2], in assay [3], in [14], in assay [5] and in assay [6] was “inactive” throughout. The Potency result in assay [7], in assay [8], in assay [9], in assay [11] and in assay [12] was “inactive” in each case.

As for `COc1cc(/C=C/C(N)=O)cc(OC)c1OC`, the Potency result in assay [13], in [1], in assay [4], in [5], in [6] and in assay [8] was “inactive” throughout. Further, the Potency entry in assay [11] and in assay [12] was “inactive” in each case.

With `CCOC(=O)O[C@]1(C(=O)OCCl)CC[C@H]2[C@@H]3CCC4=CC(=O)C=C[C@]4(C)[C@H]3[C@@H](O)C[C@@]21C`, the Potency entry in [13], in assay [1], in assay [2], in assay [3], in [14] and in assay [5] was “inactive” throughout. The Potency result in assay [6], in assay [7], in assay [8], in assay [9], in [11] and in assay [12] was “inactive” each time.
